# Results as given in PubChem BioAssay (NCI).
# The panel holds about 79,000 compounds, 15% with a hit somewhere; the sample as a whole holds those more often. Active and inactive are the calls of the source. No stated cut-off is given here; in the data, active means growth inhibition above about 70%; inactive means the rest.
# Assay: NCI Yeast Anticancer Drug Screen. Data for the sgs1 mgt1 strain (AID 161);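 further: 0% = growth of cultures given vehicle only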
# Details: S. cerevisiae sgs1 mgt1 strain, at 50.0 µM (retest, dose inferred, filed as 5.0), active compounds read high
# How it was run: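 Compounds are added to genetically altered yeast, and growth is compared with cultures given vehicle alone to give percent inhibition.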
row,Compound,growth inhibition
1,Oc1c(Br)cc(Cl)cc1Br,99% (active)
2,COc1ccc(C2Oc3ccc(Cl)cc3C=C2[N+](=O)[O-])cc1OC (stereo not given),97% (active)
3,COC(=O)C(=O)CC(=O)c1cccc(Cl)c1,99% (active)
4,O/N=C(/C[N+]12CN3CN(CN(C3)C1)C2)c1ccc(I)cc1,55% (inactive)
5,COc1cc(CCN=Cc2cc(Cl)cc(Cl)c2O)c([N+](=O)[O-])cc1OC,95% (active)
6,COc1ccc2c(c1OC)C1=C(C2=O)c2cc3c(cc2CCN1)OCO3,92% (active)
7,CC(C)(C)[Si](C)(C)OCC1OC(n2cc(I)c(N)nc2=O)C(O[Si](C)(C)C(C)(C)C)C1O[Si](C)(C)C(C)(C)C (stereo not given),98% (active)
8,O=S(=O)(Nc1ccccn1)c1ccc(NCc2c3ccccc3nc3cc(Cl)ccc23)cc1,66% (inactive)
9,OCc1ccc2c(c1)CC1(C2)Cc2cc3c(cc2C1O)CCC3 (stereo not given),22% (inactive)
10,COc1cc(C(c2cc3c(cc2O)OCO3)N2CCOCC2)ccc1O (stereo not given),27% (inactive)
11,CCCCCCCCCCCCCCSC(=N)N,95% (active)
12,Cc1ccccc1NC(=S)Nc1ccccc1O,82% (active)
13,c1cc2cc(Cc3ccc4[nH]ccc4c3)ccc2[nH]1,19% (inactive)
14,N=C(N)c1ccc(-c2ccc(-c3ccc(C(=N)N)cc3)o2)cc1,61% (inactive)
15,O=c1oc2c/c(=C\c3ccccc3)c(=O)c3cccc1c3-2,97% (active)
16,CCCCCCCC(=O)/C=C/c1ccc(C)cc1,-65% (inactive)
17,COc1ccc(CCC2(C)OCCC(C)O2)cc1 (stereo not given),91% (active)
18,O=C(O)C(SC1=NNC2(C(=O)N1)c1ccccc1-c1ccccc12)SC1=NNC2(C(=O)N1)c1ccccc1-c1ccccc12,96% (active)
19,CC1(C)NNC(=S)NN1,14% (inactive)
20,O=C([O-])c1ccccc1[I+]c1ccc(C2CCCCC2)cc1,50% (inactive)

row,Compound,growth inhibition
1,ClC1=C(Cl)C(Cl)(C(Cl)(Cl)Cl)C(Cl)=C1Cl,98% (active)
2,Cn1nc(N)c2cccnc21,6% (inactive)
3,CC(C)(C)c1ccc(-n2c3nc(=O)n(-c4ccccc4C(F)(F)F)c(=O)c-3cc3ccccc32)cc1,98% (active)
4,C/C(=N\Nc1ccccn1)c1ccccn1,98% (active)
5,COc1ccc2c(C)cc(N/N=C(\C)c3ccccn3)nc2c1,42% (inactive)
6,CC([NH-])C(=O)O.[Cu+2].[NH-]C(Cc1cnc[nH]1)C(=O)O (stereo not given),1% (inactive)
7,COc1ccc(C)cc1NC(=O)ON=C1CCCCC1,92% (active)
8,Oc1c(N(Cc2ccccc2)Cc2ccccc2)ccc2cccnc12,97% (active)
9,Cc1ccc2[nH]c3cc4ccncc4cc3c2c1,94% (active)
10,Cc1ccc2nn(-c3ccc(O)cc3)nc2c1,38% (inactive)
11,Oc1ccc2c(ccc3ccccc32)c1,91% (active)
12,ClCc1ccc2ccc3ccc(CCl)nc3c2n1,93% (active)
13,CC(=O)c1c(O)c2ccc(Cl)cc2[nH]c1=O,95% (active)
14,O=C(c1ccc(Cl)cc1)c1ccc(OCCCOc2ccc(C(=O)c3ccc(Cl)cc3)cc2)cc1,-4% (inactive)
15,C=C1CC2(C[C@@H](c3ccccc3)O[C@@H](c3ccccc3)C2)OC1=O (stereo not given in full),98% (active)
16,O=C(N=Nc1c(O)[nH]c2ccccc12)C(O)(c1ccccc1)c1ccccc1,82% (active)
17,C/C(=N\O)c1ccc2c3c(ccc([N+](=O)[O-])c13)CC2,-2% (inactive)
18,N#CS/C(Cl)=C(/C(Cl)=C(Cl)Cl)[N+](=O)[O-],98% (active)
19,N#C/C(=C1C=C/C(=N/O)C=C/1Cl)c1ccccc1,36% (inactive)
20,O=C1/C(=C/c2ccc(Cl)c(Cl)c2)CN(C(=O)CCN2CCOCC2)C/C1=C\c1ccc(Cl)c(Cl)c1,92% (active)

# Same assay, conditions: S. cerevisiae sgs1 mgt1 strain, at 50.0 µM, active compounds read high
row,Compound,growth inhibition
1,Oc1c(Br)cc(Cl)cc1Br,86.5% (active)
2,COc1ccc(C2Oc3ccc(Cl)cc3C=C2[N+](=O)[O-])cc1OC (stereo not given),85.5% (active)
3,COC(=O)C(=O)CC(=O)c1cccc(Cl)c1,64.2% (inactive)
4,O/N=C(/C[N+]12CN3CN(CN(C3)C1)C2)c1ccc(I)cc1,96.2% (active)
5,COc1cc(CCN=Cc2cc(Cl)cc(Cl)c2O)c([N+](=O)[O-])cc1OC,62.4% (inactive)
6,COc1ccc2c(c1OC)C1=C(C2=O)c2cc3c(cc2CCN1)OCO3,61.5% (inactive)
7,CC(C)(C)[Si](C)(C)OCC1OC(n2cc(I)c(N)nc2=O)C(O[Si](C)(C)C(C)(C)C)C1O[Si](C)(C)C(C)(C)C (stereo not given),36.1% (inactive)
8,O=S(=O)(Nc1ccccn1)c1ccc(NCc2c3ccccc3nc3cc(Cl)ccc23)cc1,54.5% (inactive)
9,OCc1ccc2c(c1)CC1(C2)Cc2cc3c(cc2C1O)CCC3 (stereo not given),51.8% (inactive)
10,COc1cc(C(c2cc3c(cc2O)OCO3)N2CCOCC2)ccc1O (stereo not given),73% (active)
11,CCCCCCCCCCCCCCSC(=N)N,45.5% (inactive)
12,Cc1ccccc1NC(=S)Nc1ccccc1O,90.8% (active)
13,c1cc2cc(Cc3ccc4[nH]ccc4c3)ccc2[nH]1,13% (inactive)
14,N=C(N)c1ccc(-c2ccc(-c3ccc(C(=N)N)cc3)o2)cc1,90.3% (active)
15,O=c1oc2c/c(=C\c3ccccc3)c(=O)c3cccc1c3-2,81.2% (active)
16,CCCCCCCC(=O)/C=C/c1ccc(C)cc1,67.6% (inactive)
17,COc1ccc(CCC2(C)OCCC(C)O2)cc1 (stereo not given),-4.35% (inactive)
18,O=C(O)C(SC1=NNC2(C(=O)N1)c1ccccc1-c1ccccc12)SC1=NNC2(C(=O)N1)c1ccccc1-c1ccccc12,97.4% (active)
19,CC1(C)NNC(=S)NN1,21.3% (inactive)
20,O=C([O-])c1ccccc1[I+]c1ccc(C2CCCCC2)cc1,89.8% (active)

row,Compound,growth inhibition
1,ClC1=C(Cl)C(Cl)(C(Cl)(Cl)Cl)C(Cl)=C1Cl,99.7% (active)
2,Cn1nc(N)c2cccnc21,14.3% (inactive)
3,CC(C)(C)c1ccc(-n2c3nc(=O)n(-c4ccccc4C(F)(F)F)c(=O)c-3cc3ccccc32)cc1,61.1% (inactive)
4,C/C(=N\Nc1ccccn1)c1ccccn1,99% (active)
5,COc1ccc2c(C)cc(N/N=C(\C)c3ccccn3)nc2c1,99.6% (active)
6,CC([NH-])C(=O)O.[Cu+2].[NH-]C(Cc1cnc[nH]1)C(=O)O (stereo not given),98.7% (active)
7,COc1ccc(C)cc1NC(=O)ON=C1CCCCC1,91.9% (active)
8,Oc1c(N(Cc2ccccc2)Cc2ccccc2)ccc2cccnc12,98.6% (active)
9,Cc1ccc2[nH]c3cc4ccncc4cc3c2c1,3.7% (inactive)
10,Cc1ccc2nn(-c3ccc(O)cc3)nc2c1,27% (inactive)
11,Oc1ccc2c(ccc3ccccc32)c1,99.4% (active)
12,ClCc1ccc2ccc3ccc(CCl)nc3c2n1,70.2% (active)
13,CC(=O)c1c(O)c2ccc(Cl)cc2[nH]c1=O,83.2% (active)
14,O=C(c1ccc(Cl)cc1)c1ccc(OCCCOc2ccc(C(=O)c3ccc(Cl)cc3)cc2)cc1,-2.15% (inactive)
15,C=C1CC2(C[C@@H](c3ccccc3)O[C@@H](c3ccccc3)C2)OC1=O (stereo not given in full),94.5% (active)
16,O=C(N=Nc1c(O)[nH]c2ccccc12)C(O)(c1ccccc1)c1ccccc1,80.7% (active)
17,C/C(=N\O)c1ccc2c3c(ccc([N+](=O)[O-])c13)CC2,-6.4% (inactive)
18,N#CS/C(Cl)=C(/C(Cl)=C(Cl)Cl)[N+](=O)[O-],87.4% (active)
19,N#C/C(=C1C=C/C(=N/O)C=C/1Cl)c1ccccc1,51.9% (inactive)
20,O=C1/C(=C/c2ccc(Cl)c(Cl)c2)CN(C(=O)CCN2CCOCC2)C/C1=C\c1ccc(Cl)c(Cl)c1,85.2% (active)
